Test results taken from PubChem BioAssay (NCATS).
Inconclusive results are not listed. Calls of active or inactive are those of the source. Calls follow the shape of the dose curve; as a rule, active = well fitted curve in the direction sought with a large enough effect; inconclusive = small, poorly fitted or top-dose-only effect, or another doubt; inactive = no such curve, though single readings can be large; an effect the other way counts as inactive or inconclusive.

Columns and labels:
[1] = tested on: Zika virus NS2B-NS3 protease (linked construct); test: Primary screen NINDS Rhodamine qHTS for Zika virus inhibitors (AID 1347160); also: potency is read from the fitted curve at half-maximal effect; nearly all actives have a fitted effect of over 55% in size
Method in brief: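 Percent inhibition, normalized to uninhibited and enzyme-free controls, is fitted to a 4-parameter Hill equation. Fluorescence change comes from a 15-min cleavage of 1.5 microM bis-peptide Rhodamine110 substrate by 25 nM linked NS2B-NS3 at room temperature.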

[2] = HPAF-II Cancer Cell Toxicity qHTS against the NCATS CANVASS Library (AID 1347346); also: potency is read from the fitted curve at half-maximal effect; nearly all actives have a fitted effect of over 55% in size
Method in brief: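 Luminescence from CellTiter-Glo, added after 72 h compound exposure and a 15 min room-temperature incubation, served as the viability readout. HPAF-II cells (1000/well) received an 11-point concentration series.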

[3] = OV-SAHO Cancer Cell Toxicity qHTS against the NCATS CANVASS Library (AID 1347348); also: potency is read from the fitted curve at half-maximal effect; nearly all actives have a fitted effect of over 55% in size
Method in brief: (§1)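 1000 cells/well seeded and rested 4 h at 37 °C before pin transfer of compounds in an 11-pnt series. Exposure 72 h at 37 °C/5% CO2; viability by CellTiter-Glo luminescence after 15 min at room temperature.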

[4] = Panc-1005 Cancer Cell Toxicity qHTS against the NCATS CANVASS Library (AID 1347349); also: potency is read from the fitted curve at half-maximal effect; nearly all actives have a fitted effect of over 60% in size
Method in brief: as §1

[5] = SW1088 Cancer Cell Toxicity qHTS against the NCATS CANVASS Library (AID 1347350); also: potency is read from the fitted curve at half-maximal effect; nearly all actives have a fitted effect of over 75% in size
Method in brief: as §1

[6] = U-118MG Cancer Cell Toxicity qHTS against the NCATS CANVASS Library (AID 1347351); also: potency is read from the fitted curve at half-maximal effect
Method in brief: as §1

[7] = A2780 Cisplatin Sensitive Ovarian Cancer Cell Toxicity qHTS against the NCATS CANVASS Library (AID 1347353); also: potency is read from the fitted curve at half-maximal effect; nearly all actives have a fitted effect of over 60% in size
Method in brief: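 Luminescent ATP content (ATPLite, 10 min at room temperature) served as the read-out after cells had been exposed to compounds for 72 hours at 37 °C. Dosing followed an 11-point concentration series.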

[8] = HEK-293 Cancer Cell Toxicity qHTS against the NCATS CANVASS Library (AID 1347355); also: potency is read from the fitted curve at half-maximal effect; nearly all actives have a fitted effect of over 65% in size
Method in brief: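 Luminescent ATP read-out (CellTiter-Glo, 15min at room temperature) measures survival after cells face an 11-point compound series for 72 hours at 37 degrees C/5% CO2.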

[9] = HPAF-II 24hr Apoptosis Induction qHTS against the NCATS CANVASS Library (AID 1347356)
Method in brief: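 Luminescent caspase-3/7 signal (DEVD substrate, Caspase-Glo) served as read-out, taken 15 min after reagent addition to HPAF-II cells exposed 24 h to compounds.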

[10] = HEK293 18hr Apoptosis Induction qHTS against the NCATS CANVASS Library (AID 1347357)
Method in brief: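 HEK293 cells (500 per well, DMEM with 10% FBS) were treated with natural products, incubated 18 hours at 37 degrees C, then caspase-3/7 activity was read by Caspase-Glo luminescence after 15 min at room temperature.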

[11] = HPAF-II 12hr Apoptosis Induction qHTS against the NCATS CANVASS Library (AID 1347358)
Method in brief: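 500 HPAF-II cells/well; cmpds 11-pt; 12 hr, 37 degrees C/5% CO2; Caspase-Glo 3/7 added, 15 min RT dark; luminescence read. Doxorubicin titration as control.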

[12] = HEK293 24hr Apoptosis Induction qHTS against the NCATS CANVASS Library (AID 1347359)
Method in brief: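 HEK293 cells, 500 per well, exposed to an 11-point compound series for 24 hours at 37 degrees C. Caspase 3/7 activity read by Caspase-Glo luminescence (DEVD substrate) after 15 min at room temperature.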

[13] = HPAF-II 18hr Apoptosis Induction qHTS against the NCATS CANVASS Library (AID 1347360)
Method in brief: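 HPAF-II cells (500/well, DMEM + 10% FBS) were exposed to compounds for 18 hours at 37 degrees C. Caspase-3/7 activity was then read by Caspase-Glo 3/7 luminescence after 15 min at room temperature.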

[14] = tested on: NAD(P)H diaphorase (Clostridium kluyveri); test: Diaphorse counterscreen qHTS: Assay Interference Panel against the NCATS CANVASS Library (AID 1347362)
Method in brief: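 Clostridium kluyveri diaphorase in PBS + 0.01% Tween-20 preincubated 15 min with compounds. Resazurin and NADH then added for 5 min at room temperature in the dark; resorufin fluorescence read (ex 525, em 598).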

[15] = molecular target: Luciferin 4-monooxygenase (Photinus pyralis) (UniProt P08659); test: Firefly luciferase counterscreen qHTS: Assay Interference Panel against the NCATS CANVASS Library (AID 1347363); also: series mostly up to about 57 µM
Chain of Luciferin 4-monooxygenase (Photinus pyralis) (P08659 whole entry, looked up): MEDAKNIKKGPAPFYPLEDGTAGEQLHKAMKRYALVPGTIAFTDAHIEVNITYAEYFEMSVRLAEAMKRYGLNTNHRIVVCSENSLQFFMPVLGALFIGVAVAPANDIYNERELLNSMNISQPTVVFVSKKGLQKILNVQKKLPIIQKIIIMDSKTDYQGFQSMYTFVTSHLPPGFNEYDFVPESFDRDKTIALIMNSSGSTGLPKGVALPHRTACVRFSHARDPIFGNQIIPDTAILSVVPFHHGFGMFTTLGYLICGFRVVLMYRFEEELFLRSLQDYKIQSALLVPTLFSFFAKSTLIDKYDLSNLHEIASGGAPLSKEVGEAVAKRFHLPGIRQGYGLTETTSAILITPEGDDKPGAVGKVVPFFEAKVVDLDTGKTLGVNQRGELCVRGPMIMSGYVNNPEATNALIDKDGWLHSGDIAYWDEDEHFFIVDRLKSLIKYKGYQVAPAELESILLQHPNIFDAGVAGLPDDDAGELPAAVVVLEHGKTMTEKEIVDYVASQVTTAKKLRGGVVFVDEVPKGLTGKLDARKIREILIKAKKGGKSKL
Method in brief: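 Purified P. pyralis luciferase (0.04 ug/mL, 4x reagent) added to Tris-acetate buffer with 0.013 mM D-luciferin, 0.013 mM ATP and 13.3 mM Mg-acetate; compounds preincubated 15 min, then luminescence read after 5 min, RT.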

[16] = KB-8-5-11 Cancer Cell Toxicity qHTS against the NCATS CANVASS Library (AID 1347364); also: series mostly up to about 46 µM; nearly all actives have a fitted effect of over 75% in size
Method in brief: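 Plate 500 KB-8-5-11 cells per well in DMEM + 10% FBS, add compounds by pin transfer, incubate 72 hr at 37C. Add CellTiter-Glo, wait 10 minutes at room temperature, read luminescence.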

[17] = SDT Cancer Cell Toxicity qHTS against the NCATS CANVASS Library (AID 1347365); also: potency is read from the fitted curve at half-maximal effect; nearly all actives have a fitted effect of over 60% in size
Method in brief: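 qHTS, SDT dog glioma line, 500 cells/well; cpds 11 pts; 72 hr, 37C, 5% CO2; CellTiterGlo ATP luminescence.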

[18] = KB-3-1 Cancer Cell Toxicity qHTS against the NCATS CANVASS Library (AID 1347366); also: potency is read from the fitted curve at half-maximal effect; nearly all actives have a fitted effect of over 75% in size
Method in brief: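 KB-3-1 cells (500 cells/well) in DMEM + 10% FBS were treated with compounds for 72 hr at 37C, 5% CO2. Viability was read as CellTiter-Glo luminescence after 10 minutes at room temperature.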

[19] = qHTS for ATAD5 Agonist screened against the NCATS CANVASS Library (AID 1347367);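 also: luciferase reporter driven by ATAD5 which rises upon DNA damage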
Method in brief: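 HEK293T cells stably carrying an ATAD5-controlled luciferase reporter (2000 cells/well) attached for 5 hr, then received compounds in an 11-point series for 16hr at 37C. Luminescence was read after a 30 min room-temperature reagent step.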

[20] = G06 Cancer Cell Toxicity qHTS against the NCATS CANVASS Library (AID 1347368); also: potency is read from the fitted curve at half-maximal effect; nearly all actives have a fitted effect of over 60% in size
Method in brief: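 Dog G06 glioma line, 500 cells/well; cpds pin-transferred, 11-pt; 72 hr, 37C/5% CO2; CellTiterGlo luminescence (ATP) endpoint.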

[21] = MCF7 Cancer Cell Toxicity qHTS against the NCATS CANVASS Library (AID 1347369); also: series mostly up to about 46 µM
Method in brief: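 MCF7, 500 cells/well; cpds 11-pt qHTS; 72 hr, 37C/5% CO2; CellTiterGlo ATP luminescence.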

[22] = qHTS for ATAD5 Antagonist screened against the NCATS CANVASS Library (AID 1347370); also: potency is read from the fitted curve at half-maximal effect; nearly all actives have a fitted effect of over 65% in size
Method in brief: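 HEK293T cells with stably integrated ATAD5-luciferase reporter, 2000/well, 5 h attachment; compounds plus 10 µM 5-fluorouridine, 16 h at 37 °C. Luciferase luminescence read, with CellTiter-Fluor viability read first.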

[23] = J3T Cancer Cell Toxicity qHTS against the NCATS CANVASS Library (AID 1347371); also: potency is read from the fitted curve at half-maximal effect
Method in brief: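 Cells plated at 500 per well, compounds pin-transferred, plates incubated 72 hr at 37C, then CellTiterGlo added and luminescence read to measure ATP content.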

[24] = molecular target: Nuclear receptor subfamily 1 group I member 3 (Homo sapiens) (UniProt Q14994); test: qHTS for Constitutive Androstane Receptor (CAR) Agonist screened against the NCATS CANVASS Library (AID 1347373);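 also: every well also contained 1.5 µM PK11195 alongside the test compound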
Chain of Nuclear receptor subfamily 1 group I member 3 (Homo sapiens) (Q14994 whole entry, looked up): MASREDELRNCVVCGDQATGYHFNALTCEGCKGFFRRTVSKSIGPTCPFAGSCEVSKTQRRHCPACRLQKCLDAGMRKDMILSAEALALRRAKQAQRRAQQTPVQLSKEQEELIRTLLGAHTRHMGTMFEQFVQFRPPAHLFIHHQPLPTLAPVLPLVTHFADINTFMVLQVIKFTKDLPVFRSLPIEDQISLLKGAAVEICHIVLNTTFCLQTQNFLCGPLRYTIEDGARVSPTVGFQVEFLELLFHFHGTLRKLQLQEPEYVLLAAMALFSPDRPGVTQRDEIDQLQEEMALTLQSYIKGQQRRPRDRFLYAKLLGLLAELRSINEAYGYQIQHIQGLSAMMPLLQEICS
Method in brief: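 HepG2-hCAR-CYP2B6 cells, 2500/well, attached 4hr; cpd + PK11195 1.5uM final; 24hr 37C 5% CO2. CellTiter-Fluor viability read, then ONE-Glo luminescence for CAR activation.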

[25] = qHTS for Hypoxia signaling pathway (HIF-1) antagonists against the NCATS CANVASS Library (AID 1347374)
Method in brief: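 HRE-bla ME-180 cells in medium with 0.5% dialyzed FBS received compounds (11-point series) plus CoCl2 (60 uM addition stock) for 17 hrs at 37C. Beta-lactamase activity read with CCF4 (405 nm ex, 460/530 nm em); CellTiter-Glo viability measured in same wells.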

[26] = qHTS for Hypoxia signaling pathway (HIF-1) agonists against the NCATS CANVASS Library (AID 1347375)
Method in brief: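 ME-180 HRE-bla reporter cells; 2,000/well, 0.5% dialyzed FBS; cpd added after 5 h, 17 h 37C/5% CO2; CCF4-AM 2 h RT; FRET 460/530 nm; CellTiter-Glo viability same wells, 30 min.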

[27] = 10-beta competent E. coli microbial cell viability qHTS against the NCATS CANVASS Library (AID 1347376); also: series mostly up to about 46 µM
Method in brief: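 E. coli 10-beta, 0.2 OD; cpds 11-pt; o/n 37C, 5% CO2; BacTiter-Glo 20 min RT; luminescence (ATP) = viable cells. Daunomycin ctrl.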

[28] = DH5-alpha competent E. coli microbial cell viability qHTS against the NCATS CANVASS Library (AID 1347377); conditions: outcome: dose series up to 46.1 µM unless noted
Method in brief: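 qHTS, 11-pt; E. coli DH5-alpha, 0.2 OD; o/n 37C/5% CO2; BacTiter-Glo, 20 min RT; luminescence.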

[29] = qHTS for H2AX Agonists against the NCATS CANVASS Library (AID 1347378)
Method in brief: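 CHO-K1 cells were plated overnight at 37C, then exposed to compounds (concentration series, 0.76% DMSO final) for 3 hr at 37C. Lysates received Eu-cryptate anti-pH2AX (S139) and d2 anti-H2AX antibodies; after 24 hr at room temperature, TR-FRET 665/620 nm ratio was read.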

[30] = qHTS for Inflammasome Signaling Inhibitors: IL-1-beta AlphaLISA screen against the NCATS CANVASS Library (AID 1347379);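 also: human THP-1 cells primed with LPS then triggered with ATP; secreted IL-1B measured as AlphaLISA emission at 615 nm; potency is read from the fitted curve at half-maximal effect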
Method in brief: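 THP-1 cells pretreated 1 hr with compound (up to 57.5 uM final), then stimulated with LPS (250 ng/mL final) and ATP (1.25 mM final). Secreted IL-1B measured by AlphaLISA after 16 hr; glyburide as positive control.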

[31] = Inflammasome Signaling qHTS Counterscreen: IL-1-beta AlphaLISA counterscreen against the NCATS CANVASS Library (AID 1347381);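 also: cell-free check with purified IL-1β in medium and no THP-1 cells; series mostly up to about 57 µM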
Method in brief: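 Cell-free interference check: compounds added to medium spiked with 4 pg purified IL-1β. Anti-IL-1β acceptor beads (6 ug/mL) with 0.6 nM biotinylated antibody added for 1 h at RT, then streptavidin donor beads (24 ug/mL) for 30 min in the dark. AlphaLISA read at 680/615 nm.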

[32] = Cytotoxicity qHTS for assessment of Hepg2 cells membrane integrity screened against the NCATS CANVASS Library (AID 1347387)
Method in brief: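 qHTS, 11-pt conc. series, 0.59 nM - 46 uM final; HepG2 2000 cells/well, overnight attachment; 5 hr compound exposure 37C/5% CO2; CytoTox-ONE, 10 min RT; fluorescence ex560/em590 = LDH from damaged membranes.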

[33] = qHTS for activators of Nrf2/ARE signaling pathway screened against the NCATS CANVASS Library (AID 1347391)
Method in brief: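 Plate ARE-bla HepG2 cells at 2000/well and let them settle 5 h. Pin-transfer compounds in DMSO, incubate 16 h at 37C. Load CCF4 for 2 h at room temperature and read blue/green fluorescence.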

[34] = qHTS for activators of dead-cell proteases activity screened against the NCATS CANVASS Library (AID 1347392);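 also: luminescence from protease leaking out of membrane-damaged cells cleaving impermeant substrate; rising signal means more cytotoxicity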
Method in brief: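 HepG2 cells, 2000/well, attached 18 h at 37C, then exposed to compounds (11-point qHTS) for 5 h. Dead-cell protease release read as luminescence from cell-impermeant AAF-aminoluciferin substrate after 15 min at room temperature.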

[35] = qHTS for inhibitors of ER calcium dysfunction: SERCaMP assay screened against the NCATS CANVASS Library (AID 1347393); also: potency is read from the fitted curve at half-maximal effect; nearly all actives have a fitted effect of over 40% in size
Method in brief: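 SH-SY5Y GLuc-SERCaMP, 1000 cells/well, 4 h attach; cpd 16 h, 37C/5% CO2; thapsigargin (added as 6x 600 nM) 4 h; coelenterazine; luminescence. Reduced reporter release = ER Ca stabilization.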

[36] = Vero-766 cells viability qHTS against the NCATS CANVASS Library: Counterscreen for Zika virus inhibition assay (AID 1347394)
Method in brief: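 Uninfected Vero 766 (African green monkey) cells, 1000/well, attached overnight, then exposed 72 h at 37C to compounds (11-point qHTS). Viability read by CellTiter-Glo luminescence; media-only wells served as 100% inhibition.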

[37] = qHTS for inhibitors of Wild type Zika virus screened against the NCATS CANVASS Library (AID 1347396);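 also: ATP luminescence of surviving cells so rescue from viral cell killing; series mostly up to about 46 µM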
Method in brief: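 Using ATP-based luminescence (CellTiter Glo), this screen scores rescue of Vero 766 cells from wild-type Zika killing at 72 h post-infection. Compounds are tested in a concentration series.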

[38] = Viability qHTS for inhibitors of the SERCaMP assay screened against the NCATS CANVASS Library (AID 1347400); also: potency is read from the fitted curve at half-maximal effect; nearly all actives have a fitted effect of over 70% in size
Method in brief: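 SH-SY5Y SERCaMP MJH297 cells, 1000/well; 4 h settle, 37C/5% CO2; pin-transferred cpds; 48 h; CellTiter-Glo lum. Pos ctrl bortezomib 0.0001 - 4.6 uM.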

[39] = Redox Reaction Profiling qHTS: Assay Interference Panel against the NCATS CANVASS Library (AID 1347401); also: potency is read from the fitted curve at half-maximal effect
Method in brief: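 Compounds in 11-point series incubated with 5 uM resazurin and 200 uM DTT in 50 mM HEPES pH 7.3, 50 mM NaCl. Resorufin fluorescence (Ex 525/Em 598) read before and after 15 min in the dark.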

Measured: Potency

C/C1=C/[C@@H](C)[C@H](O)C/C=C/CC/C=C/C(=O)O[C@@H]1[C@H](C)C(=O)/C=C/CC1CC(=O)NC(=O)C1
active: [1] 44 µM | [2] 13.3 µM | [3] 8.38 µM | [4] 11.9 µM | [5] 21.1 µM | [6] 21.1 µM | [7] 3.72 µM | [8] 7.43 µM | [17] 9.35 µM | [18] 13.2 µM | [20] 14.8 µM | [22] 16.6 µM | [23] 16.6 µM | [25] 7.47 µM | [30] 13.7 µM | [33] 2.34 µM | [35] 4.31 µM | [38] 38.1 µM | [39] 24.1 µM
inactive: all other assays above
